# B1: unnamed (peptide)
# chain: NNQRRKPLLLNIGDH
# B2: unnamed (peptide)
# chain: PLQSKIPMLPSRRTM
# Target: CaNbp2
# Test: SPOT peptide array binding signal intensity (averaged, normalized) (arbitrary units (background-subtracted, floor 0; scale differs between SH3 domains)); higher = stronger binding of the SH3 domain to the peptide
# Outline: (§1)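 GST-fused SH3 domains from four yeast species were expressed in E. coli BL21(DE3), purified on glutathione Sepharose and incubated at 10 μg/ml overnight at 4°C in TBS-based blocking buffer on cellulose membranes carrying synthetic 15-mer peptides, with cysteines replaced by serines. Bound protein was detected with anti-GST antibody, an HRP anti-mouse secondary and luminol, then imaged and quantified with Genespotter. Binding signal is the normalized, background-subtracted spot intensity averaged over replicates, in arbitrary units that differ between domains.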
row,Binder,SPOT peptide array binding signal intensity
1,B1,528
2,B2,881

# Target: CaRvs167
# Test: as above
# Outline: as §1
row,Binder,SPOT peptide array binding signal intensity
1,B1,12
2,B2,1060

# Target: CaRvs167-3
# Test: as above
# Outline: as §1
row,Binder,SPOT peptide array binding signal intensity
1,B1,35.8
2,B2,4

# Target: CaSho1
# Test: as above
# Outline: as §1
row,Binder,SPOT peptide array binding signal intensity
1,B1,420
2,B2,400

# Target: CaSla1-D1-D2
# Test: as above
# Outline: as §1
row,Binder,SPOT peptide array binding signal intensity
1,B1,≤ 0
2,B2,1030

# Target: CaSla1-D3
# Test: as above
# Outline: as §1
row,Binder,SPOT peptide array binding signal intensity
1,B1,2.25
2,B2,332

# Target: ScAbp1
# Test: as above
# Outline: as §1
row,Binder,SPOT peptide array binding signal intensity
1,B1,442
2,B2,34.5

# Target: ScBbc1
# Test: as above
# Outline: as §1
row,Binder,SPOT peptide array binding signal intensity
1,B1,≤ 0
2,B2,246

# Target: ScBem1-D1
# Test: as above
# Outline: as §1
row,Binder,SPOT peptide array binding signal intensity
1,B1,3
2,B2,2

# Target: ScBzz1-D1
# Test: as above
# Outline: as §1
row,Binder,SPOT peptide array binding signal intensity
1,B1,16.5
2,B2,≤ 0

# Target: ScBzz1-D2
# Test: as above
# Outline: as §1
row,Binder,SPOT peptide array binding signal intensity
1,B1,≤ 0
2,B2,27

# Target: ScCyk3
# Test: as above
# Outline: as §1
row,Binder,SPOT peptide array binding signal intensity
1,B1,33
2,B2,9

# Target: ScFus1
# Test: as above
# Outline: as §1
row,Binder,SPOT peptide array binding signal intensity
1,B1,272
2,B2,218

# Target: ScHof1
# Test: as above
# Outline: as §1
row,Binder,SPOT peptide array binding signal intensity
1,B1,0.5
2,B2,79

# Target: ScHse1
# Test: as above
# Outline: as §1
row,Binder,SPOT peptide array binding signal intensity
1,B1,1820
2,B2,127

# Target: ScLsb1
# Test: as above
# Outline: as §1
row,Binder,SPOT peptide array binding signal intensity
1,B1,≤ 0
2,B2,287

# Target: ScLsb2
# Test: as above
# Outline: as §1
row,Binder,SPOT peptide array binding signal intensity
1,B1,≤ 0
2,B2,629

# Target: ScLsb3
# Test: as above
# Outline: as §1
row,Binder,SPOT peptide array binding signal intensity
1,B1,68
2,B2,5990

# Target: ScLsb4
# Test: as above
# Outline: as §1
row,Binder,SPOT peptide array binding signal intensity
1,B1,≤ 0
2,B2,2850

# Target: ScMyo3
# Test: as above
# Outline: as §1
row,Binder,SPOT peptide array binding signal intensity
1,B1,≤ 0
2,B2,≤ 0

# Target: ScMyo5
# Test: as above
# Outline: as §1
row,Binder,SPOT peptide array binding signal intensity
1,B1,≤ 0
2,B2,≤ 0

# Target: ScNbp2
# Test: as above
# Outline: as §1
row,Binder,SPOT peptide array binding signal intensity
1,B1,112
2,B2,760

# Target: ScPex13
# Test: as above
# Outline: as §1
row,Binder,SPOT peptide array binding signal intensity
1,B1,≤ 0
2,B2,945

# Target: ScRvs167
# Test: as above
# Outline: as §1
row,Binder,SPOT peptide array binding signal intensity
1,B1,4.33
2,B2,2220

# Target: ScSho1
# Test: as above
# Outline: as §1
row,Binder,SPOT peptide array binding signal intensity
1,B1,676
2,B2,586

# Target: ScSla1-D1-D2
# Test: as above
# Outline: as §1
row,Binder,SPOT peptide array binding signal intensity
1,B1,37
2,B2,999

# Target: ScSla1-D3
# Test: as above
# Outline: as §1
row,Binder,SPOT peptide array binding signal intensity
1,B1,≤ 0
2,B2,514

# Target: SpAbp1-D1
# Test: as above
# Outline: as §1
row,Binder,SPOT peptide array binding signal intensity
1,B1,384
2,B2,149

# Target: SpBbc1
# Test: as above
# Outline: as §1
row,Binder,SPOT peptide array binding signal intensity
1,B1,0.5
2,B2,14

# Target: SpBzz1-D1
# Test: as above
# Outline: as §1
row,Binder,SPOT peptide array binding signal intensity
1,B1,136
2,B2,953

# Target: SpBzz1-D2
# Test: as above
# Outline: as §1
row,Binder,SPOT peptide array binding signal intensity
1,B1,≤ 0
2,B2,2

# Target: SpCyk3
# Test: as above
# Outline: as §1
row,Binder,SPOT peptide array binding signal intensity
1,B1,≤ 0
2,B2,16

# Target: SpHof1
# Test: as above
# Outline: as §1
row,Binder,SPOT peptide array binding signal intensity
1,B1,93.2
2,B2,61.2

# Target: SpHof1-2
# Test: as above
# Outline: as §1
row,Binder,SPOT peptide array binding signal intensity
1,B1,2.5
2,B2,76.2

# Target: SpHof1-3
# Test: as above
# Outline: as §1
row,Binder,SPOT peptide array binding signal intensity
1,B1,892
2,B2,108

# Target: SpHse1
# Test: as above
# Outline: as §1
row,Binder,SPOT peptide array binding signal intensity
1,B1,1730
2,B2,272

# Target: SpLsb1
# Test: as above
# Outline: as §1
row,Binder,SPOT peptide array binding signal intensity
1,B1,≤ 0
2,B2,612

# Target: SpLsb4
# Test: as above
# Outline: as §1
row,Binder,SPOT peptide array binding signal intensity
1,B1,≤ 0
2,B2,5580

# Target: SpMyo1
# Test: as above
# Outline: as §1
row,Binder,SPOT peptide array binding signal intensity
1,B1,≤ 0
2,B2,61.5

# Target: SpNbp2
# Test: as above
# Outline: as §1
row,Binder,SPOT peptide array binding signal intensity
1,B1,133
2,B2,118

# Target: SpPex13
# Test: as above
# Outline: as §1
row,Binder,SPOT peptide array binding signal intensity
1,B1,≤ 0
2,B2,224

# Target: SpRvs167
# Test: as above
# Outline: as §1
row,Binder,SPOT peptide array binding signal intensity
1,B1,≤ 0
2,B2,2200

# Target: SpSla1-D1-D2
# Test: as above
# Outline: as §1
row,Binder,SPOT peptide array binding signal intensity
1,B1,≤ 0
2,B2,68

# Target: SpSla1-D3
# Test: as above
# Outline: as §1
row,Binder,SPOT peptide array binding signal intensity
1,B1,≤ 0
2,B2,173

# Target: AgAbp1
# Test: as above
# Outline: as §1
row,Binder,SPOT peptide array binding signal intensity
1,B2,98.5

# Target: AgBbc1
# Test: as above
# Outline: as §1
row,Binder,SPOT peptide array binding signal intensity
1,B2,267

# Target: AgBem1-D1
# Test: as above
# Outline: as §1
row,Binder,SPOT peptide array binding signal intensity
1,B2,26.5

# Target: AgBzz1-D1
# Test: as above
# Outline: as §1
row,Binder,SPOT peptide array binding signal intensity
1,B2,48

# Target: AgBzz1-D2
# Test: as above
# Outline: as §1
row,Binder,SPOT peptide array binding signal intensity
1,B2,9

# Target: AgCyk3
# Test: as above
# Outline: as §1
row,Binder,SPOT peptide array binding signal intensity
1,B2,3

# Target: AgFus1
# Test: as above
# Outline: as §1
row,Binder,SPOT peptide array binding signal intensity
1,B2,98.5

# Target: AgHof1
# Test: as above
# Outline: as §1
row,Binder,SPOT peptide array binding signal intensity
1,B2,211

# Target: AgHse1
# Test: as above
# Outline: as §1
row,Binder,SPOT peptide array binding signal intensity
1,B2,300

# Target: AgLsb1
# Test: as above
# Outline: as §1
row,Binder,SPOT peptide array binding signal intensity
1,B2,555

# Target: AgLsb4
# Test: as above
# Outline: as §1
row,Binder,SPOT peptide array binding signal intensity
1,B2,4990

# Target: AgMyo5
# Test: as above
# Outline: as §1
row,Binder,SPOT peptide array binding signal intensity
1,B2,≤ 0

# Target: AgNbp2
# Test: as above
# Outline: as §1
row,Binder,SPOT peptide array binding signal intensity
1,B2,302

# Target: AgRvs167
# Test: as above
# Outline: as §1
row,Binder,SPOT peptide array binding signal intensity
1,B2,483

# Target: AgSho1
# Test: as above
# Outline: as §1
row,Binder,SPOT peptide array binding signal intensity
1,B2,131

# Target: AgSla1-D1-D2
# Test: as above
# Outline: as §1
row,Binder,SPOT peptide array binding signal intensity
1,B2,28

# Target: AgSla1-D3
# Test: as above
# Outline: as §1
row,Binder,SPOT peptide array binding signal intensity
1,B2,6.5

# Target: CaAbp1-D1
# Test: as above
# Outline: as §1
row,Binder,SPOT peptide array binding signal intensity
1,B2,470

# Target: CaAbp1-D2
# Test: as above
# Outline: as §1
row,Binder,SPOT peptide array binding signal intensity
1,B2,342

# Target: CaBbc1
# Test: as above
# Outline: as §1
row,Binder,SPOT peptide array binding signal intensity
1,B2,694

# Target: CaBem1-D1
# Test: as above
# Outline: as §1
row,Binder,SPOT peptide array binding signal intensity
1,B2,10.5

# Target: CaBzz1-D1
# Test: as above
# Outline: as §1
row,Binder,SPOT peptide array binding signal intensity
1,B2,274

# Target: CaBzz1-D2
# Test: as above
# Outline: as §1
row,Binder,SPOT peptide array binding signal intensity
1,B2,224

# Target: CaCyk3
# Test: as above
# Outline: as §1
row,Binder,SPOT peptide array binding signal intensity
1,B2,18.5

# Target: CaFus1
# Test: as above
# Outline: as §1
row,Binder,SPOT peptide array binding signal intensity
1,B2,897

# Target: CaHof1
# Test: as above
# Outline: as §1
row,Binder,SPOT peptide array binding signal intensity
1,B2,1

# Target: CaHse1
# Test: as above
# Outline: as §1
row,Binder,SPOT peptide array binding signal intensity
1,B2,195

# Target: CaLsb1
# Test: as above
# Outline: as §1
row,Binder,SPOT peptide array binding signal intensity
1,B2,18.2

# Target: CaLsb4
# Test: as above
# Outline: as §1
row,Binder,SPOT peptide array binding signal intensity
1,B2,5220

# Target: CaMyo5
# Test: as above
# Outline: as §1
row,Binder,SPOT peptide array binding signal intensity
1,B2,30

# Reference: the supplement of paper PMC4466140
